What all share (parameters): scale not given: direction of the effect not stated beside the values
For test [1], the target named is Protein translocase subunit SecA (Escherichia coli (strain K12)) (UniProt P10408). In words: Assay to Identify E. coli SecA ATPase Inhibitors. It counts as functional. The conditions noted are these: 30 µM.
Test [2] addresses T1, Ubiquitin-activating enzyme e1, putative (Leishmania donovani (strain BPK282A1)) (UniProt E9BSI1).
T1 sequence (whole entry): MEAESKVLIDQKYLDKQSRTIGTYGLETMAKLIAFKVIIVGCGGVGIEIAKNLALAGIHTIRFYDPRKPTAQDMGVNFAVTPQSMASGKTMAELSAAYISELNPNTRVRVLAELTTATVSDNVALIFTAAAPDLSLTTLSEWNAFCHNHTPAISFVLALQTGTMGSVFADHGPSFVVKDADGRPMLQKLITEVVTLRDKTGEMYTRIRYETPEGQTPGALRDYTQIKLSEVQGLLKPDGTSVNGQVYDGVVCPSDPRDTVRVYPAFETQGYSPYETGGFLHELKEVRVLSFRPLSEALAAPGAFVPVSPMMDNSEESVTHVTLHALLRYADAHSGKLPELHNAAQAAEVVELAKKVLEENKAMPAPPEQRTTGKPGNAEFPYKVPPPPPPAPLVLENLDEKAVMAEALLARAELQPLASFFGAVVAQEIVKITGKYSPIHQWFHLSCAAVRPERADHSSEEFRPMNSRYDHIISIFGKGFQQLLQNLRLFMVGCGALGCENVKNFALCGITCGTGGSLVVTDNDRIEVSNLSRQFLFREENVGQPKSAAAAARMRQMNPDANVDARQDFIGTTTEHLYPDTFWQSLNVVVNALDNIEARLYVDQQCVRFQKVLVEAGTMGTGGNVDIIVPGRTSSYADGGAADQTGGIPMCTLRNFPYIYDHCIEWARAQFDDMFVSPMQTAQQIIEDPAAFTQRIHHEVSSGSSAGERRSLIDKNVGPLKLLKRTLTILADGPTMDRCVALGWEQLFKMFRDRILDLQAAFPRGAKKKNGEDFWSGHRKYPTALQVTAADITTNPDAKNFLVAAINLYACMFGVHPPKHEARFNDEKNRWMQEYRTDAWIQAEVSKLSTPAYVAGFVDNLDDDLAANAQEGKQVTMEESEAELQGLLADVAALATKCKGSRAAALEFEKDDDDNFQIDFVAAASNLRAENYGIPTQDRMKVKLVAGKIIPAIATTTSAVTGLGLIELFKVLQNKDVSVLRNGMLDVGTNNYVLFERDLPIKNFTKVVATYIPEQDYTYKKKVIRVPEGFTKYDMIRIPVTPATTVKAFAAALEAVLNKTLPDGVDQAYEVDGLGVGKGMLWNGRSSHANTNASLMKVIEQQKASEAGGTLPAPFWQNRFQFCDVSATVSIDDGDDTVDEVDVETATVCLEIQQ
In words: Leishmania donovani Ubiquitin Activating Enzyme (LdE1). It counts as functional. The conditions noted are these: 30 µM.

Test [3] has as its target AMP-activated protein kinase, AMPK (Homo sapiens) (UniProt P54646+O43741+P54619+Q9UGJ0+Q9Y478+Q13131+Q9UGI9). In words: AMP-dependent Kinase enzyme assay. An in vitro enzyme assay that detects ADP turnover that is directly proportional to AMPK activity. This uses naive AMPK that is activated during the assay with MK-8722. It counts as functional. As to conditions: 30 µM.

The target of test [4] is Sialic acid-binding Ig-like lectin 9 (Homo sapiens) (UniProt Q9Y336). In words: Hs-Siglec9 ALPHAscreen SOP 20170721. As to conditions: 10 µM.
A further test relates to Trypanosoma cruzi. In words: Trypanosoma cruzi phosphomannomutase and mannose-1-phosphate guanylyltransferase assay. It counts as functional. The conditions noted are these: 10 µM.
Test [5] concerns the target T2, Arginase-2, mitochondrial (Homo sapiens) (UniProt P78540).
T2 sequence (whole entry): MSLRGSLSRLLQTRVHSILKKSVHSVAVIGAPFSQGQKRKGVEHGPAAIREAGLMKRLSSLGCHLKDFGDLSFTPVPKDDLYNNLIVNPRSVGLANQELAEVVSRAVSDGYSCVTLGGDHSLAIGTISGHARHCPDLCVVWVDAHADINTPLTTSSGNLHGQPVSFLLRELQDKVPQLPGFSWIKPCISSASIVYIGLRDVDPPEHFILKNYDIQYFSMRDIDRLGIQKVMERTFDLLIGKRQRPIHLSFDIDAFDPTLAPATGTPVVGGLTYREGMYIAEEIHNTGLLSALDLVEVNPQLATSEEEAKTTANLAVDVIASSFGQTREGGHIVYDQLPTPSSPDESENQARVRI
In words: in vitro enzyme assay to detect the production of urea directly proportional to the activity of Arginase II. Note: in the data most compounds retested in dose-response had high values. It counts as functional. The conditions noted are these: 33.3 µM.

Test [6] addresses T3, Proteasome subunit beta (Trypanosoma cruzi) (UniProt O96673).
T3 sequence (whole entry): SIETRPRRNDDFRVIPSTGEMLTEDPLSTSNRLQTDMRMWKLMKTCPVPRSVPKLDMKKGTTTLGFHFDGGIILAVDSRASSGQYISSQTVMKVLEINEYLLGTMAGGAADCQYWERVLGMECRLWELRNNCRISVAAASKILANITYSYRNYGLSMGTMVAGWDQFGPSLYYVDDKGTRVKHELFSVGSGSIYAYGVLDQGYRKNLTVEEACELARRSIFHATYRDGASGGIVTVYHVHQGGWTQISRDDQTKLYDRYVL
In words: Trypanosoma cruzi proteasome chymotrypsin-like activity (TcProtChymo) assay. Note: in the data most compounds retested in dose-response had high values. The conditions noted are these: 9.37 µM. It counts as functional.

Another test is filed under the species Homo sapiens. In words: To identify inhibition of the IFN signalling (Jak-Stat) pathway via expression of an eGFP reporter gene under the control of an IFN-stimulated response element (ISRE) containing MxA promoter. The conditions noted are these: 30 µM. It counts as functional.
For test [7], the target named is T4, Tyrosyl-tRNA synthetase, putative (Trypanosoma cruzi (strain CL Brener)) (UniProt Q4DSP6).
T4 sequence (whole entry): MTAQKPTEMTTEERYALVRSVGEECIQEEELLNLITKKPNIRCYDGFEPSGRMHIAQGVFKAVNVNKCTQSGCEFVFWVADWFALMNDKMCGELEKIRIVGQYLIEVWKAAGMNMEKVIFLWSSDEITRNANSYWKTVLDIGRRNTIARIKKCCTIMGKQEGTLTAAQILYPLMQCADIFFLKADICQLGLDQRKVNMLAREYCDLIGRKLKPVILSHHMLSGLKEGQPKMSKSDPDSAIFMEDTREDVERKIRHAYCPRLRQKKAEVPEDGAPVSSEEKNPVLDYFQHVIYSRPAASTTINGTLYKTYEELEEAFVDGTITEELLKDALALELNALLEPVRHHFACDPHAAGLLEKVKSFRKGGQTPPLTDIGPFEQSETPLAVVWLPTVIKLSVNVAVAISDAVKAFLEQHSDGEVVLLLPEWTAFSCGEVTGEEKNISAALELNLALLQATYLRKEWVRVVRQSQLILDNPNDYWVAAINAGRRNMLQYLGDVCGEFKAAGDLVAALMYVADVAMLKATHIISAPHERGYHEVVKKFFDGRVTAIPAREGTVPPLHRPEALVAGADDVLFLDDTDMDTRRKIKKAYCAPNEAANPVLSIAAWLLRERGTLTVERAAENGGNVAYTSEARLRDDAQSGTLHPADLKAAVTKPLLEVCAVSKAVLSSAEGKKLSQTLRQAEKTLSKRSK
In words: Trypanosoma cruzi tyrosyl tRNA synthetase (TcYRS) _High Tyrosine SOP. Note: in the data most compounds retested in dose-response had high values. As to conditions: 30 µM. It counts as functional.

For test [8], the target named is T4, Tyrosyl-tRNA synthetase, putative (Trypanosoma cruzi (strain CL Brener)). In words: Trypanosoma cruzi tyrosyl tRNA synthetase (TcYRS) SOP. It counts as functional. As to conditions: 30 µM.
Test [9] concerns the target Chromo domain-containing protein 1 (Saccharomyces cerevisiae (strain ATCC 204508 / S288c) (Baker's yeast)) (UniProt P32657). In words: ScCHD-1 Enzyme Inhibition Assay. Note: in the data most compounds retested in dose-response had high values. It counts as functional. The conditions noted are these: 30 µM.

For some assays here: Potency and affinity values are given separately.

Sialic acid-binding Ig-like lectin 9 (Homo sapiens), sequence (Q9Y336 whole entry): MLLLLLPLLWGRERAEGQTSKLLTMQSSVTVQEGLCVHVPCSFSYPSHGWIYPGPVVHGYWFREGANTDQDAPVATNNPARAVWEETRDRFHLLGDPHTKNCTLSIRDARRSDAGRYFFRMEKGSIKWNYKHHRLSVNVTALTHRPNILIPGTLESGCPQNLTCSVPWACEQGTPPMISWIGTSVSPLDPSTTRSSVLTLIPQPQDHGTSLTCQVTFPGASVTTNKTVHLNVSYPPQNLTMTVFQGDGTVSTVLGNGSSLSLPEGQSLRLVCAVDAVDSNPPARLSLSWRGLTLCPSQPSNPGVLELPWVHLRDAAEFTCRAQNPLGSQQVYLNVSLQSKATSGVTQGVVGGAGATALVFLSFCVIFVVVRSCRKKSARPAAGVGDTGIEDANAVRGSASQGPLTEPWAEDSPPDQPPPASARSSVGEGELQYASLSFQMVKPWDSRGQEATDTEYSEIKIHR
Protein translocase subunit SecA (Escherichia coli (strain K12)), sequence (P10408 whole entry): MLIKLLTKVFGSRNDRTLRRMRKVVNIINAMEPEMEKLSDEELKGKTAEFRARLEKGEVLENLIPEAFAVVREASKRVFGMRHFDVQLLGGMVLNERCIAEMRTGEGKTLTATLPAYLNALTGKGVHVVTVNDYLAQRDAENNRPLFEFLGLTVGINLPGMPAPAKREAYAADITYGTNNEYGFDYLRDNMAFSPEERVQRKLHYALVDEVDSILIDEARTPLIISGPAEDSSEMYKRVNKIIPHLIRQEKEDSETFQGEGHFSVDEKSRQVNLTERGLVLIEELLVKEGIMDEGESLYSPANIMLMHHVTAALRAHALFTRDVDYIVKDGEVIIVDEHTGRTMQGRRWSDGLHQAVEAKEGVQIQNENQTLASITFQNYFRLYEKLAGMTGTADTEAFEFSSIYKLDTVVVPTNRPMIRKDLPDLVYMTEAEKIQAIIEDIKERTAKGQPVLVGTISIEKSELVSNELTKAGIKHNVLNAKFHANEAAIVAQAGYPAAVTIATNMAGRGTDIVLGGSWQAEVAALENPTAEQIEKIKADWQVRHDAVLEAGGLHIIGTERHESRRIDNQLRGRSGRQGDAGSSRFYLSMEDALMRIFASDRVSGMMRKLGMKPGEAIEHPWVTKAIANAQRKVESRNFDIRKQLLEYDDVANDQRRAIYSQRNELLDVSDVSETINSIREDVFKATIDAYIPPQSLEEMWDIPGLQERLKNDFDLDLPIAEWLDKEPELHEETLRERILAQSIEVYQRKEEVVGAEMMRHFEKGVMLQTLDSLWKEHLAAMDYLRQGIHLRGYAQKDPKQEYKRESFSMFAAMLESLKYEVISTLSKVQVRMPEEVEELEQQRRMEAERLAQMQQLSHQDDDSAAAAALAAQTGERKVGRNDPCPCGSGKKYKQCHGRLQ
Chromo domain-containing protein 1 (Saccharomyces cerevisiae (strain ATCC 204508 / S288c) (Baker's yeast)), sequence (P32657 whole entry, the tested form may be a part): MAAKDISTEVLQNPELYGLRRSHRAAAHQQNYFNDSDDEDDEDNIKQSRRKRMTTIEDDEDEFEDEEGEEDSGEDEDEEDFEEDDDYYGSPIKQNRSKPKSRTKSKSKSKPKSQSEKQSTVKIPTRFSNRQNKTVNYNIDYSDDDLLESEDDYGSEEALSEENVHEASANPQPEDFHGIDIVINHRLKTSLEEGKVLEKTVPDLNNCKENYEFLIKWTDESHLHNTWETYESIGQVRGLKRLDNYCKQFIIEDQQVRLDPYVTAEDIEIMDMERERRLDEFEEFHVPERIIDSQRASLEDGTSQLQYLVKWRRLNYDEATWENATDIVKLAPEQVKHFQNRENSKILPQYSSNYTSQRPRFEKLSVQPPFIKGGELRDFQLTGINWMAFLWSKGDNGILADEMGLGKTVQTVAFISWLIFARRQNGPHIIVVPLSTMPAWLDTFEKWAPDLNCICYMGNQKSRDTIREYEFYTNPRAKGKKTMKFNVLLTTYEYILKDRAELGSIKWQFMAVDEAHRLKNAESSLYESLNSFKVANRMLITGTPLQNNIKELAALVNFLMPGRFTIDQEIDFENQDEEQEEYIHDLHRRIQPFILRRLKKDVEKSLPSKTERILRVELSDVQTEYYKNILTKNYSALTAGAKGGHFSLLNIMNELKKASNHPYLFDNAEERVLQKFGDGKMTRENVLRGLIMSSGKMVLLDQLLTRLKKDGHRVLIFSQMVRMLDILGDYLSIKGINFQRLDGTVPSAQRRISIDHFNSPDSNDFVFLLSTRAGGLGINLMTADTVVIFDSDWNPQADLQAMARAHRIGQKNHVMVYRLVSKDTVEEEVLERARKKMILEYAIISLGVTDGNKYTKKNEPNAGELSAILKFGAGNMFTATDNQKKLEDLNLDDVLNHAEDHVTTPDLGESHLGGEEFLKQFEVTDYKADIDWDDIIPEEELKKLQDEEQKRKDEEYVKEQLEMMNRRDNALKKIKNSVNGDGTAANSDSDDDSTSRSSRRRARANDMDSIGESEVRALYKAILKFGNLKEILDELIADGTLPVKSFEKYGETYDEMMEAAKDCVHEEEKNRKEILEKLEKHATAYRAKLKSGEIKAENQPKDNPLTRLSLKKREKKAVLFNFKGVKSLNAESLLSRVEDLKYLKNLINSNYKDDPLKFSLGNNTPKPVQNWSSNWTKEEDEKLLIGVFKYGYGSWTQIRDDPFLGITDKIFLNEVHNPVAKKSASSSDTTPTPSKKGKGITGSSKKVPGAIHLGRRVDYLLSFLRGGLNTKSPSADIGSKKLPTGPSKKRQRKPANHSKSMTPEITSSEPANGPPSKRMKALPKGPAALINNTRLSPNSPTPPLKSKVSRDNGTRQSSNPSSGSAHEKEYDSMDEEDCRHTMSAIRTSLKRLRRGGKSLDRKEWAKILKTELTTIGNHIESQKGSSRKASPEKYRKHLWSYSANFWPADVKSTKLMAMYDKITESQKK

Regarding `N#Cc1cc(NS(=O)(=O)c2ccc(C(=O)O)cc2F)ccc1F`, the Percent Effect in test [1] is -2.74%; in test [2], -13.5%; in test [3], -2.89%; in test [4] it was 0.735%; in the test on Trypanosoma cruzi, -0.472%; in [5] it was 4.41%. The Percent Effect in test [6] was -3.24%; in the test filed under Homo sapiens, -0.301%; in test [7], 0.493%; in test [8] it was 1.24%; in test [9], -0.823%.
As for `COCCN1CCC(CN(CC2CCCO2)C(=O)CCNC(C)=O)CC1` (stereo not given), the Percent Effect in test [1] was -1.45%; in test [2], -4.17%; in [3], -2.84%; in [4] it was -5.53%; in the test with Trypanosoma cruzi it was -1.26%; in test [5] it was 0.883%. For the same molecule, the Percent Effect was 1.75% in test [6]; -4.52% in the test filed under Homo sapiens; 0% in [7]; 0% in test [8]; 1.82% in test [9].
`COc1ccc(CN2C[C@H](OCC3CCOCC3)[C@H]3COC[C@H]32)cc1`: the Percent Effect in test [1] was -0.325%; in test [2], 0%; in [3], -1.04%; in [4], 9.22%; with Trypanosoma cruzi, -0.992%; in test [5] it was -3.99%. In addition, the Percent Effect in [6] was 15.3%; in the test filed under Homo sapiens, 3.85%; in [7], 11.5%; in test [8], 11.1%; in test [9], -1.49%.
As for `CCc1cnc2c(c1NCc1cccc(OC)c1)c(=O)n(C)c(=O)n2C`, the Percent Effect in test [1] was -0.146%; in test [2], 23.4%; in test [3], -3.97%; in test [4], -14.3%; in the test with Trypanosoma cruzi it was 0.0986%; in test [5] it was -4.52%. Further, the Percent Effect in [6] is 5.74%; in the test filed under Homo sapiens it was 19.2%; in test [7], 3.17%; in [8] it was 14.1%; in test [9] it was -8.85%.
Take `Cc1nc(C2CCCN(C(=O)CCCn3ccnc3C)C2)no1` (stereo not given): the Percent Effect in test [1] is -3.92%; in [2], -5.2%; in [3], -5.99%; in [4], -4.13%; in the test on Trypanosoma cruzi, -3.37%; in test [5], 3.56%. The Percent Effect was -3.21% in [6]; 22.2% in the test filed under Homo sapiens; -0.971% in test [7]; -2.44% in test [8]; 5.19% in [9].
On to `O=C(NCCNc1ncccn1)N1CCCC(C(F)(F)F)C1` (stereo not given), for which the Percent Effect in test [1] was -2.28%; in test [2], 10.8%; in test [3] it was 3.11%; in test [4], -0.403%; in the test with Trypanosoma cruzi, -2.12%; in test [5], -1.43%. Moreover, the Percent Effect in test [6] is 7.59%; in the test listed under Homo sapiens, 6.58%; in test [7] it was 4.76%; in test [8] it was 19.5%; in [9], -5.39%.
As for `CC(C)c1nnc(CN2CCCC2Cn2cncn2)o1` (stereo not given), the Percent Effect in [1] was -4.03%; in test [2] it was 18.2%; in [3], -9.21%; in test [4] it was 3.1%; in the test on Trypanosoma cruzi, 5.99%; in test [5], 3.92%. The Percent Effect in test [6] was 10.3%; in the test filed under Homo sapiens it was -4.77%; in [7], 6.8%; in test [8], 24.4%; in test [9], -9.98%.
With `O=C(NCC1CC1)C1CN(C(=O)c2ccncc2)CC12CCOCC2` (stereo not given), the Percent Effect in test [1] was 1.79%; in test [2] it was 15.6%; in test [3], -0.39%; in test [4], -4.66%; in the test with Trypanosoma cruzi, 0.296%; in [5], 4.52%. For the same molecule, the Percent Effect in [6] is 17.6%; in the test filed under Homo sapiens, 28.1%; in test [7], 2.12%; in test [8] it was 19.2%; in test [9], -10.9%.
With `Cn1cc(CN2CC[C@H](O)[C@@H]2Cc2ccncc2)cn1`, the Percent Effect in test [1] is -8.41%; in test [2], 5.41%; in test [3], -33.1%; in test [4] it was -9.45%; in the test with Trypanosoma cruzi it was -0.293%; in test [5], -0.955%. The Percent Effect is 1.66% in test [6]; 26.4% in the test listed under Homo sapiens; -1.08% in test [7]; -2.56% in test [8]; 3.16% in test [9].
For the molecule `CCn1ccnc1CN1CCN(CCOc2cccc(C#N)c2)CC1`, the Percent Effect is -4.35% in test [1]; 21.1% in [2]; -6.98% in [3]; -4.93% in test [4]; 5.64% in the test with Trypanosoma cruzi; -0.383% in test [5]. The Percent Effect in test [6] was 11.9%; in the test listed under Homo sapiens, 4.93%; in [7], 8.33%; in test [8], 19.5%; in test [9] it was -13%.
